Bioassay records: PubChem, Broad Institute
ERAP1 inh: inhibitors of human ERAP1 aminopeptidase. Q9NZ08. recombinant ERAP1, Leu-AMC fluorescence, 60 min. inhibition, % at 10.7 µM. hit rate 0.15% among 340,000;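 active = mean replicate inhibition of at least 30%, or all replicates individually reaching that 30% level; inactive = mean below 30% and not every replicate reaching it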;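 note: 0% = neutral control wells and 100% = L-leucinethiol positive control wells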
Target sequence (Q9NZ08 whole entry, looked up): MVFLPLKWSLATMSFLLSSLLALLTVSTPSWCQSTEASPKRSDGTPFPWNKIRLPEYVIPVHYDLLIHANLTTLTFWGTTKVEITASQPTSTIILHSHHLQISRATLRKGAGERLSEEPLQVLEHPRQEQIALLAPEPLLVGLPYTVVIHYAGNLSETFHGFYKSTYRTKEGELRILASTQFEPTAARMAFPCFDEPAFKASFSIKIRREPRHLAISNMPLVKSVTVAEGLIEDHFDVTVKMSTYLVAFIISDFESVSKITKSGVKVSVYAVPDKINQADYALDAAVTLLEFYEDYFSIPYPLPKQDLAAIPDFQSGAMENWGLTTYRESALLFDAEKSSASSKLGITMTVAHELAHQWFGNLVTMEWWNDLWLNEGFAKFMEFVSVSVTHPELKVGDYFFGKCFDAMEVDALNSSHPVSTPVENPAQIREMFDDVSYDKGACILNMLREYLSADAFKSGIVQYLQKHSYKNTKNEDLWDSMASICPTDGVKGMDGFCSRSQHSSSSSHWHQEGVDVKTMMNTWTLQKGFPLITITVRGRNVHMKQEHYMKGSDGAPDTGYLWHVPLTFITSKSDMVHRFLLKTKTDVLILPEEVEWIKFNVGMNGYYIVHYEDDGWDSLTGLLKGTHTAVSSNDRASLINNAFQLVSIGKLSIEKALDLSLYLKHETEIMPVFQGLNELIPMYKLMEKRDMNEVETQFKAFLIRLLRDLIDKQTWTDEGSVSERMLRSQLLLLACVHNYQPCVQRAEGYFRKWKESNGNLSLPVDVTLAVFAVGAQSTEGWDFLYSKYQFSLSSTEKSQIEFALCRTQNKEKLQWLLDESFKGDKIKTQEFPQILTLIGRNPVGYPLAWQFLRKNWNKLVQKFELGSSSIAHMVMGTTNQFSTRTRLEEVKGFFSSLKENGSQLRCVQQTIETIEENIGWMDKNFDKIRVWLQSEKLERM
DENV2 CPE: protects cells from dengue virus 2 cytopathic effect; hit rate 1.7% among 350,000; DENV2-infected cells, cytopathic effect rescue, plate reader; CPE inhibition, % at 9.99 µM; in the data active = CPE inhibition above about 20%, passing the limit was not always enough; inconclusive = no clear call, values can overlap the other calls; tested in BHK-21 cells;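 note: 0% = median of neutral control wells and 100% = median of positive control wells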
CaV13 FRET inh: Primary screen for inhibitors of IQ motif and Ca2+-dependent inactivation inhibitor domain binding in CACNA1D, Förster resonance energy transfer in living cells, …; HEK cells, CFP/YFP FRET ICDI-IQ, plate reader, 10 min; percent FRET-ratio fall versus neutral wells; inhibition, % at 12.3 µM; hit rate 0.098% among 340,000;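 active = mean replicate inhibition of at least 30% and at least 1% of replicates passing that level; inconclusive = only one of the two criteria is met; inactive = neither criterion is met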;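 note: 0% = median of the neutral control wells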
rRNA inh HTS: inhibitors of bacterial rRNA selective over humanized ribosomes | E. coli WT GFP vs humanized-ribosome RFP mutants, fluorescence, 24 h; hits give low values; DMSO median 0, no signal -100 | GFP signal change (wild-type ribosome), % (concentration not given with the values) | hit rate 1.6% among 350,000 | AID 720706;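 active = significant combined selectivity score with lowered wild-type GFP, culture density cut under 30%, mutant RFP and density less affected; inactive = any of these conditions unmet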
PGC1a acetyl inh: modulators of PGC1a acetylation | U2OS PGC1a acetylation, AlphaScreen anti-acetyl-lysine; with virally co-expressed GCN5 acetyltransferase | inhibition, % at 15.6 µM | hit rate 0.17% among 350,000;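 active = every replicate shows inhibition of at least 40%; inconclusive = mean inhibition at least 40% but some replicate below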;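 note: 0% = neutral control wells and 100% = positive control wells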
GSIS activator: GLuc luminescence reporter in INS-1E cells, primary screen for activators of glucose-dependent secretion of insulin; INS-1E GLuc reporter insulin secretion, 2-3 h; activation, % at 16.6 µM; hit rate 0.61% among 370,000; AID 743287;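 active = lowest replicate activation of at least 40%, so every replicate reaches that level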;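 note: 0% = median of neutral control wells and 100% = median of IBMX positive control wells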
Starred values were filed as active, the others as inactive. Rows were chosen to be rich in hits. Some 3.2% of all compounds tested hit in one or more screens of this group.

CN(C)CCCNC(=O)[C@@H]1[C@@H](CO)[C@@H]2Cn3c(ccc(-c4ccc(F)cc4)c3=O)[C@@H]2N1C was read as rRNA inh HTS 4, PGC1a acetyl inh 5 and GSIS activator 5.
Screening CC(=O)OCC(=O)C1CCC2C3CC=C4CC(O)CCC4(C)C3CCC12C (stereo not given) returned ERAP1 inh 0, DENV2 CPE -5, CaV13 FRET inh -5 and PGC1a acetyl inh -2.
For O=C(COC(=O)c1ccc(NC(=O)C2CC=CCC2C(=O)O)cc1)c1ccccc1 (stereo not given) the results were ERAP1 inh -15, DENV2 CPE 68*, CaV13 FRET inh -3, rRNA inh HTS -11, PGC1a acetyl inh 4 and GSIS activator 5.
C[C@H](CO)N1C[C@H](C)[C@H](CN(C)C(=O)NC2CCCCC2)Oc2ccc(NC(=O)Cc3ccccc3)cc2C1=O was read as ERAP1 inh -3, DENV2 CPE 33*, rRNA inh HTS -2, PGC1a acetyl inh -7 and GSIS activator 9.
`CN(C(=O)COC(=O)CSc1ccc([N+](=O)[O-])cc1)c1ccccc1` gave ERAP1 inh 1, DENV2 CPE 36*, CaV13 FRET inh -4, rRNA inh HTS -3, PGC1a acetyl inh 3 and GSIS activator 3.
For CCC(=O)N(C)C[C@H]1Oc2cc(-c3ccc(OC)cc3)ccc2S(=O)(=O)N([C@H](C)CO)C[C@@H]1C the results were ERAP1 inh -3, DENV2 CPE 3, rRNA inh HTS -9, PGC1a acetyl inh -5 and GSIS activator -10.
Screening C[C@@H]1CN([C@H](C)CO)C(=O)Cc2cc(NC(=O)Nc3ccc(F)cc3)ccc2O[C@@H]1CN(C)C(=O)Nc1ccc(C(F)(F)F)cc1 returned DENV2 CPE inconclusive, rRNA inh HTS -3, PGC1a acetyl inh -9 and GSIS activator -23.
For COCC(=O)Nc1ccc2c(c1)OC[C@@H](C)N(C(=O)Cc1ccccn1)C[C@H](C)[C@H](OC)CN(C)C2=O the results were ERAP1 inh 0, DENV2 CPE 7, rRNA inh HTS 0, PGC1a acetyl inh -11 and GSIS activator -6.
COc1ccc(S(=O)(=O)N(C)C[C@H]2Oc3ccc(NC(=O)CCCN(C)C)cc3C(=O)N([C@@H](C)CO)C[C@H]2C)cc1 was read as ERAP1 inh 1, DENV2 CPE 33*, rRNA inh HTS -2, PGC1a acetyl inh 2 and GSIS activator 2.
For C=C(Br)Cn1cnc2ccccc21 the results were ERAP1 inh -1, DENV2 CPE 4, CaV13 FRET inh -5, rRNA inh HTS -2, PGC1a acetyl inh 5 and GSIS activator -3.
Screening CC(=O)c1ccc(N2CCN(C(=S)Nc3ccc(Cl)c(Cl)c3)CC2)cc1 returned ERAP1 inh -3, DENV2 CPE 53*, CaV13 FRET inh -7, rRNA inh HTS -58 and GSIS activator -20.
O=C(Cc1ccsc1)NNC(=O)c1ccccc1Cl was read as ERAP1 inh -3, DENV2 CPE -4, CaV13 FRET inh -6, rRNA inh HTS 14 and GSIS activator 42*.
`Clc1ccccc1-c1nnc2sc(CCc3ccccc3)nn12` gave ERAP1 inh 1, DENV2 CPE 9, CaV13 FRET inh -7, rRNA inh HTS -19*, PGC1a acetyl inh -3 and GSIS activator -11.
Screening O=C1NC[C@@H](CCCCN2C[C@H](Cc3ccc(O)cc3)N(CCC3CCCCC3)C(=O)C2=O)N(CCc2ccc(O)cc2)C1=O returned ERAP1 inh -2, DENV2 CPE 11, CaV13 FRET inh -3, rRNA inh HTS -19 and GSIS activator -44.
CC(C)C#Cc1ccc([C@H]2[C@@H](CO)N3C(=O)CN(C(=O)c4ccccn4)C[C@@H]23)cc1 was read as ERAP1 inh 2, DENV2 CPE -11, rRNA inh HTS 4, PGC1a acetyl inh 3 and GSIS activator -10.
For O=C(Cc1ccccc1)NCC(=O)OCC(=O)c1ccccc1Cl the results were ERAP1 inh 2, DENV2 CPE -2 and CaV13 FRET inh -4.
For COc1cccc(N2CCN(c3ccc(S(=O)(=O)N4CCN(C)CC4)cc3[N+](=O)[O-])CC2)c1 the results were ERAP1 inh 5, DENV2 CPE -2, CaV13 FRET inh -7, rRNA inh HTS -23*, PGC1a acetyl inh 4 and GSIS activator -5.
`CCOC(=O)c1cc(-c2ccccc2)sc1NC(=O)CSc1nnc(N)s1` gave ERAP1 inh 0, DENV2 CPE -1, CaV13 FRET inh 96*, rRNA inh HTS 9, PGC1a acetyl inh 3 and GSIS activator 11.
O=S(=O)(Cc1ccccc1)N1CC2(C1)[C@H](c1ccccc1)[C@@H](CO)N2CC1CCOCC1 was read as ERAP1 inh 1, DENV2 CPE 27*, rRNA inh HTS -3, PGC1a acetyl inh 0 and GSIS activator -17.
Screening C[C@H]1CCCCO[C@H](CN(C)C(=O)Nc2cccc3ccccc23)[C@@H](C)CN([C@@H](C)CO)C(=O)c2cc(NS(=O)(=O)c3cn(C)cn3)ccc2O1 returned DENV2 CPE -13, rRNA inh HTS -3, PGC1a acetyl inh -2 and GSIS activator -1.
`Cc1ccc(C(=O)CSc2nnc(COc3cccc4cccnc34)o2)cc1` gave ERAP1 inh -2, CaV13 FRET inh -8, rRNA inh HTS -32*, PGC1a acetyl inh -13 and GSIS activator -18.
For COCC(=O)N(C)C[C@H]1Oc2ncc(C#Cc3ccc(OC)cc3)cc2C(=O)N([C@@H](C)CO)C[C@@H]1C the results were ERAP1 inh -4, DENV2 CPE -6, rRNA inh HTS 3, PGC1a acetyl inh -9 and GSIS activator -4.
`O=C(Nc1ccc2ncccc2c1)c1cccc(Br)c1` gave ERAP1 inh 1, DENV2 CPE 8, CaV13 FRET inh -4, rRNA inh HTS 2, PGC1a acetyl inh 9 and GSIS activator -6.
`Cc1c(C)n(CC(O)CNc2ccccc2)c2ccccc12` (stereo not given) gave ERAP1 inh 1, CaV13 FRET inh 3, rRNA inh HTS -57 and GSIS activator -2.
`Cc1noc(C)c1NC(=O)N(C)C[C@H]1Oc2cc(C#CCC3CCCC3)ccc2S(=O)(=O)N([C@@H](C)CO)C[C@H]1C` gave ERAP1 inh -3, DENV2 CPE -3, rRNA inh HTS -3, PGC1a acetyl inh -3 and GSIS activator 10.
`C[C@H](CO)N1C[C@H](C)[C@H](CN(C)Cc2cncnc2)Oc2ncc(C#CC(C)(C)O)cc2C1=O` gave ERAP1 inh 10, DENV2 CPE 4, rRNA inh HTS 5, PGC1a acetyl inh 11 and GSIS activator 5.
`CCCCCC(=C/c1ccccc1)/C=N/Nc1ccc(S(=O)(=O)N2CCOCC2)cc1[N+](=O)[O-]` gave ERAP1 inh -3, DENV2 CPE 32*, CaV13 FRET inh -6, rRNA inh HTS 3 and PGC1a acetyl inh -6.
